The values that follow come from PubChem BioAssay (NCATS).

Results filed as inconclusive are left out. Activity calls are given as the source filed them. Calls come from the whole dose curve; as a rule, active = well fitted cell-killing curve with a large enough effect; inconclusive = small, poorly fitted or top-dose-only effect, or effect the other way; inactive = no such curve, though single readings can be large or run the other way. Non-standard residues stand in square brackets, D forms with d. Residues, ends and D or L forms follow the SMILES beside them. *: point of attachment. Nva = CCC[C@H](N)C(=O)O; Cbz = O=C(OCc1ccccc1)*
Potency is the fitted concentration of half-maximal effect.

This assay can be described thus: Quantitative High-Throughput drug screen in 47 multiple myeloma cell lines against the NCATS MIPE library collection: MM1S_ATCC cell viability assay (AID 1918980). Note: nearly all actives have a fitted effect of over 45% in size. Particulars: MM1S myeloma viability, CellTiter-Glo ATP luminescence, 48 h; series mostly up to 45.8 µM. The source says:
PI: Beverly A. Mock Ph.D.
Laboratory of Cancer Biology and Genetics,
Center for Cancer Research, National Cancer Institute,
National Institute of Health, Bethesda, Maryland
Drug resistance and disease progression are common in multiple myeloma (MM) patients, underscoring the need for new therapeutic combinations. […] We hypothesized that effective combinations would reduce MYC expression and enhance p16 activity. […] These preclinical data identify potentially useful drug combinations for evaluation in drug-resistant MM and reveal potential mechanisms of combined drug sensitivity.
Described herein is the primary MIPE qHTS used to cherrypick compounds. Validated compounds were then further tested for potential synergistic activiy.
[1] Peat TJ, Gaikwad SM, Dubois W, Gyabaah-Kessie N, Zhang S, Gorjifard S, Phyo Z, Andres M, Hughitt VK, Simpson RM, Miller MA, Girvin AT, Taylor A, Williams D, D'Antonio N, Zhang Y, Rajagopalan A, Flietner E, Wilson K, Zhang X, Shinn P, Klumpp-Thomas C, McKnight C, Itkin Z, Chen L, Kazandijian D, Zhang J, Michalowski AM, Simmons JK, Keats J, Thomas CJ, Mock BA. Drug combinations identified by high-throughput screening promote cell cycle transition and upregulate Smad pathways in myeloma. Cancer Lett. 2023 Aug 1;568:216284. doi: 10.1016/j.canlet.2023.216284. Epub 2023 Jun 24. PMID: 37356470; PMCID: PMC10408729.
SEQUENCE No. (e.g., 1, 2, 3, etc.); […] (e.g., Cells, Incubation, Reagent, etc.); VALUE and DESCRIPTION.
1; Cells; 5 uL; white, solid bottom 1536-well Greiner assay plate.
2; Compounds; 23 nL; Kalypsis pin tool (Wako USA) equipped with a 1536-well pin head to transfer to the assay plates.
3; Incubation; 48 hours; 37C incubation.
4; Reagent;5uL; CellTiter Glo (Promega).
5; Detector; 425V; Luminescence; Viewlux PerkinElmer.
NOTES (numbers refer to Sequence numbers above)
1. The cell-based screening methods employed in this study were like those previously published. Briefly, the corresponding myeloma cell lines were screened in 1,536-well plates with 500 cells, 5-uL per well for inhibition of cell viability (assessed by measuring ATP levels with CellTiterGlo).
2. NCATS MIPE 4.0 library of approved and investigational drugs were added using the Kalypsis pin tool. Wells treated with DMSO only for 100% viability and media only for 0% viability were used as controls.
3. The assay plates were covered and incubated for 48 hours in a 37C, 5% CO2 incubator with controlled humidity.
4. After 48 hours, CellTilter-GloTM luminescent substrate mix (Promega) reagent was added to the assay plate and plates we incubated for 5 min at room temperature.
5. Signal was measured as median relative luminescence units on a ViewLux (PerkinElmer) multiplate reader.
[1] Heske CM, Davis MI, Baumgart JT, Wilson K, Gormally MV, Chen L, Zhang X, Ceribelli M, Duveau DY, Guha R, Ferrer M, Arnaldez FI, Ji J, Tran HL, Zhang Y, Mendoza A, Helman LJ, Thomas CJ. Matrix Screen Identifies Synergistic Combination of PARP Inhibitors and Nicotinamide Phosphoribosyltransferase (NAMPT) Inhibitors in Ewing Sarcoma. Clin Cancer Res. 2017 Dec 1;23(23):7301-7311. doi: 10.1158/1078-0432.CCR-17-1121. Epub 2017 Sep 12. PMID: 28899971; PMCID: PMC6636827.
With `Cn1cc(C[C@@H](N)C(=O)O)c2ccccc21`, the Potency result was “inactive”.
As for `O=C(O)C=Cc1ccc(Cn2ccnc2)cc1`, the entry is “inactive”; as for `OCCNC1CCCc2c1[nH]c1ccc(-c3ccccc3)cc21` (stereo not given), 20.9 µM (active); as for `NC(=O)Nc1sc(-c2ccc(F)cc2)cc1C(N)=O`, 0.332 µM (active).
`C=C1C(=CC=C2CCC[C@]3(C)[C@@H]([C@H](C)CCCC(C)(C)O)CC[C@@H]23)C[C@@H](O)C[C@@H]1O`: the Potency was 1.48 µM (active).
As for `N[C@H]1CN(c2c(F)cc3c(=O)c(C(=O)O)cn(C4C[C@@H]4F)c3c2Cl)CC12CC2` (stereo not given in full), the Potency entry was “inactive”.
With `CCN(CC)CCCCNc1ncc2c(n1)N(C)C(=O)N(c1c(Cl)c(OC)cc(OC)c1Cl)C2` the figure was 4.69 µM (active); with `Cc1ccc2nc(NCCN)c3ncc(C)n3c2c1`, 1.66 µM (active).
As to `Cn1cc(C2=C(c3c4n(c5ccccc35)CCC(CN)C4)C(=O)NC2=O)c2ccccc21` (stereo not given), the Potency was 6.62 µM (active).
`Cn1cc(C=CC(=O)c2cccc(F)c2)cc1C=CC(=O)NO`: the Potency is 14.8 µM (active).
In the case of `COc1cc([C@@H]2c3cc4c(cc3[C@@H](O[C@@H]3O[C@@H]5CO[C@@H](c6cccs6)O[C@@H]5[C@H](O)[C@@H]3O)[C@H]3COC(=O)[C@H]23)OCO4)cc(OC)c1O`, the Potency was 0.059 µM (active).
As to `CCC[C@@H](C=O)NC(=O)[C@H](CC(C)C)NC(=O)[C@H](CC(C)C)NC(=O)OCc1ccccc1` (Cbz-Leu-Leu-[Nva]-aldehyde), the Potency was 0.418 µM (active).
With `CCNC(=O)Nc1ccc(-c2nc3c(c(N4CCOC[C@H]4C)n2)CCN(C2COC2)C3)cc1` the figure was 1.05 µM (active); with `O=C1c2cccc(O)c2C(=O)c2c(O)cc(CO)cc21`, “inactive”.
Regarding `CC(C)(O)Cn1c(NC(=O)c2ccc(-c3cn[nH]c3)s2)nc2cc(CN3CCOCC3)ccc21`, the Potency is 1.66 µM (active).
As to `NC(=O)N1CCC(CC(=O)N2CCC([C@H]3c4ncc(Br)cc4CCc4cc(Cl)cc(Br)c43)CC2)CC1`, the Potency was 16.6 µM (active).
`C=Cc1c(C)c2cc3nc(cc4[nH]c(cc5nc(cc1[nH]2)C(C)=C5CCC(=O)O)c(CCC(=O)OC)c4C)[C@@]1(C)C3=CC=C(C(=O)OC)[C@H]1C(=O)OC`: the Potency was 0.0526 µM (active).
For `C[C@H](CCC(=O)O)[C@H]1CC[C@H]2[C@@H]3[C@H](O)C[C@@H]4C[C@H](O)CC[C@]4(C)[C@@H]3CC[C@]12C`, the Potency entry is “inactive”.
In the case of `O=C1NC(=O)[C@@H](c2cn3c4c(cccc24)CCC3)[C@H]1c1c[nH]c2ccccc12`, the Potency was 18.7 µM (active).
As for `COc1ccc2c(c1OC)C(=O)OC2[C@H]1c2c(cc3c(c2OC)OCO3)CCN1C` (stereo not given in full), the Potency is 0.332 µM (active).
With `CC(N[C@H]1CCCC[C@H]1NC(=O)c1ccc(Cl)cc1)c1cccc2ccccc12` (stereo not given in full) the figure was 8.33 µM (active); with `CC(C(C)N1CC(=O)NC(=O)C1)N1CC(=O)NC(=O)C1` (stereo not given), “inactive”; with `CNC(=O)Nc1ccc(-c2nc(N3CC4CCC(C3)O4)c3cnn(C4CCC5(CC4)OCCO5)c3n2)cc1`, 0.0148 µM (active).
Turning to `Cc1ncc(-c2ccnc(Nc3ccc(S(C)(=O)=O)cc3)n2)n1C(C)C`, the Potency was 2.64 µM (active).
Take `CC(C)(C)c1nc2c3cc[nH]c(=O)c3c3cc(F)ccc3c2[nH]1`: the Potency was 14.8 µM (active).
For `COc1cc(OC)cc(-c2ccc3ncc4ccc(=O)n(-c5ccc(N6CCNCC6)c(C(F)(F)F)c5)c4c3c2)c1`, the Potency was 3.32 µM (active).
As for `O=c1[nH]c(=O)n([C@H]2C[C@@H](O)[C@@H](CO)O2)cc1F`, the figure is 11.8 µM (active); as for `CCc1c(O)cc(O)c(C(=O)c2ccc(OCCN3CCOCC3)c(OC)c2)c1CC(=O)N(CCOC)CCOC`, 1.48 µM (active).
In the case of `C[C@H]1O[C@H](O[C@H]2[C@H](O)[C@@H](O)[C@@H](O[C@H]3[C@H](O)[C@@H](O)C(O)O[C@H]3CO)O[C@H]2CO)[C@H](O)[C@@H](O)[C@H]1N[C@H]1C=C(CO)[C@@H](O)[C@H](O)[C@@H]1O` (stereo not given in full), the Potency entry was “inactive”.
On to `CCOC(=O)[C@H](CCc1ccccc1)N[C@@H](C)C(=O)N1[C@@H](C(=O)O)C[C@H]2CCC[C@@H]21`, for which the Potency was 2.64 µM (active).
As for `COc1cccc2c1C(=O)c1c(O)c3c(c(O)c1C2=O)C[C@@](O)(C(=O)CO)C[C@@H]3O[C@H]1C[C@H](N)[C@H](OC2CCCCO2)[C@H](C)O1` (stereo not given in full), the figure is 0.132 µM (active).
As for `c1ccc(CNc2nc(NCc3ccccc3)c3ccccc3n2)cc1`, the figure is 8.33 µM (active).
On to `COc1ccc(S(=O)(=O)Nc2cccnc2Nc2ccc(O)cc2)cc1`, for which the Potency is 0.209 µM (active).
Take `CCN(CC)CCNC(=O)c1c(C)[nH]c(C=C2C(=O)Nc3ccc(F)cc32)c1C`: the Potency is 4.81 µM (active).
As for `Cn1cc(CNCC2CCN(c3ncc(C(=O)NO)cn3)CC2)c2ccccc21`, the Potency is 0.0166 µM (active).
As for `COC(=O)[C@@H]1[C@H]2C[C@@H]3c4[nH]c5ccccc5c4CCN3C[C@@H]2CC[C@@H]1O`, the Potency result was “inactive”.
Take `CN1CCc2c(c3ccccc3n2Cc2ccc(C(=O)NO)cc2)C1`: the Potency is 16.6 µM (active).
With `C=CC[C@@H]1C=C(C)C[C@H](C)C[C@H](OC)[C@H]2O[C@@](O)(C(=O)C(=O)N3CCCC[C@H]3C(=O)O[C@H](C(C)=C[C@@H]3CC[C@H](O)[C@H](OC)C3)[C@@H](C)[C@@H](O)CC1=O)[C@@H](C)C[C@@H]2OC` the figure was 1.18 µM (active).
With `COc1ccc(S(=O)(=O)Nc2cc(-c3c(O)ccc4ccccc34)c(O)c3ccccc23)cc1`, the Potency is 2.35 µM (active).
Turning to `CN1CCCN(C(=O)c2cccc(-c3ccc(C=C4C(=O)Nc5ccc(Cl)cc54)o3)c2)CC1`, the Potency was 14.8 µM (active).
